In paper PMC9911399, “Two distinct binding modes provide the RNA-binding protein RbFox with extraordinary sequence specificity”:
Positions count from the first letter of the chain named. The full ranking holds about 16,000 sequences; the median of “ka relative to ugcaugu” is about 0.0091, and the highest 2% start at about 0.032. Only a selection was taken, and the highest values are over-represented in it overall.

T1: RBFOX1 RRM (Homo sapiens, UniProt Q9NWB1 109-208)
T1 sequence: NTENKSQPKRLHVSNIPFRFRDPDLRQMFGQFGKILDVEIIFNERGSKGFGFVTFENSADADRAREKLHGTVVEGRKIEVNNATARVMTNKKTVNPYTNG

B1: UCUCUCC (DNA:RNA)
RNA: GGGAGACCGGAAUUCAGAUUGUCCUCUCUCCUUAAAUCCCGUCGUAGCCACCA
DNA 1: CAATCTGAATTCCGGTCTCCC
DNA 2: TGGTGGCTACGACGGGATT
B2: GACACAG (DNA:RNA)
RNA: GGGAGACCGGAAUUCAGAUUGUCCGACACAGUUAAAUCCCGUCGUAGCCACCA
DNA 1: CAATCTGAATTCCGGTCTCCC
DNA 2: TGGTGGCTACGACGGGATT
B3: UCUUGGG (DNA:RNA)
RNA: B1 RNA with C28U, U29G, C30G, C31G
DNA 1: CAATCTGAATTCCGGTCTCCC
DNA 2: TGGTGGCTACGACGGGATT
B4: UCCGCCC (DNA:RNA)
RNA: B1 RNA with U27C, C28G, U29C
DNA 1: CAATCTGAATTCCGGTCTCCC
DNA 2: TGGTGGCTACGACGGGATT
B5: CCGCAGG (DNA:RNA)
RNA: B1 RNA with U25C, U27G, U29A, C30G, C31G
DNA 1: CAATCTGAATTCCGGTCTCCC
DNA 2: TGGTGGCTACGACGGGATT
B6: UGCUACU (DNA:RNA)
RNA: B1 RNA with C26G, U27C, C28U, U29A, C31U
DNA 1: CAATCTGAATTCCGGTCTCCC
DNA 2: TGGTGGCTACGACGGGATT
B7: CGGCACG (DNA:RNA)
RNA: B1 RNA with U25C, C26G, U27G, U29A, C31G
DNA 1: CAATCTGAATTCCGGTCTCCC
DNA 2: TGGTGGCTACGACGGGATT
B8: GGCCACG (DNA:RNA)
RNA: B2 RNA with A26G, A28C, C29A, A30C
DNA 1: CAATCTGAATTCCGGTCTCCC
DNA 2: TGGTGGCTACGACGGGATT
B9: GGCACCG (DNA:RNA)
RNA: B2 RNA with A26G, A30C
DNA 1: CAATCTGAATTCCGGTCTCCC
DNA 2: TGGTGGCTACGACGGGATT
B10: UGGGCGG (DNA:RNA)
RNA: B2 RNA with G25U, A26G, C27G, A28G, A30G
DNA 1: CAATCTGAATTCCGGTCTCCC
DNA 2: TGGTGGCTACGACGGGATT
B11: CUGGCGC (DNA:RNA)
RNA: B2 RNA with G25C, A26U, C27G, A28G, A30G, G31C
DNA 1: CAATCTGAATTCCGGTCTCCC
DNA 2: TGGTGGCTACGACGGGATT
B12: UGGGCGC (DNA:RNA)
RNA: B1 RNA with C26G, U27G, C28G, U29C, C30G
DNA 1: CAATCTGAATTCCGGTCTCCC
DNA 2: TGGTGGCTACGACGGGATT
B13: UGGCGCU (DNA:RNA)
RNA: B1 RNA with C26G, U27G, U29G, C31U
DNA 1: CAATCTGAATTCCGGTCTCCC
DNA 2: TGGTGGCTACGACGGGATT
B14: UGGCGGU (DNA:RNA)
RNA: B1 RNA with C26G, U27G, U29G, C30G, C31U
DNA 1: CAATCTGAATTCCGGTCTCCC
DNA 2: TGGTGGCTACGACGGGATT
B15: CUGGCGG (DNA:RNA)
RNA: B2 RNA with G25C, A26U, C27G, A28G, A30G
DNA 1: CAATCTGAATTCCGGTCTCCC
DNA 2: TGGTGGCTACGACGGGATT
B16: CAGCUCC (DNA:RNA)
RNA: B1 RNA with U25C, C26A, U27G
DNA 1: CAATCTGAATTCCGGTCTCCC
DNA 2: TGGTGGCTACGACGGGATT
B17: AGACUGC (DNA:RNA)
RNA: B1 RNA with U25A, C26G, U27A, C30G
DNA 1: CAATCTGAATTCCGGTCTCCC
DNA 2: TGGTGGCTACGACGGGATT
B18: AGGGAGG (DNA:RNA)
RNA: B2 RNA with G25A, A26G, C27G, A28G, C29A, A30G
DNA 1: CAATCTGAATTCCGGTCTCCC
DNA 2: TGGTGGCTACGACGGGATT
B19: AAGUGUC (DNA:RNA)
RNA: B2 RNA with G25A, C27G, A28U, C29G, A30U, G31C
DNA 1: CAATCTGAATTCCGGTCTCCC
DNA 2: TGGTGGCTACGACGGGATT
B20: UGAGCAU (DNA:RNA)
RNA: B2 RNA with G25U, A26G, C27A, A28G, G31U
DNA 1: CAATCTGAATTCCGGTCTCCC
DNA 2: TGGTGGCTACGACGGGATT
B21: UCAUGUU (DNA:RNA)
RNA: B1 RNA with U27A, C28U, U29G, C30U, C31U
DNA 1: CAATCTGAATTCCGGTCTCCC
DNA 2: TGGTGGCTACGACGGGATT
B22: GCUGUUA (DNA:RNA)
RNA: B1 RNA with U25G, C28G, C30U, C31A
DNA 1: CAATCTGAATTCCGGTCTCCC
DNA 2: TGGTGGCTACGACGGGATT
B23: GGCGCCG (DNA:RNA)
RNA: B2 RNA with A26G, A28G, A30C
DNA 1: CAATCTGAATTCCGGTCTCCC
DNA 2: TGGTGGCTACGACGGGATT
B24: GGGAUAG (DNA:RNA)
RNA: B2 RNA with A26G, C27G, C29U
DNA 1: CAATCTGAATTCCGGTCTCCC
DNA 2: TGGTGGCTACGACGGGATT
B25: CACCGGA (DNA:RNA)
RNA: B2 RNA with G25C, A28C, C29G, A30G, G31A
DNA 1: CAATCTGAATTCCGGTCTCCC
DNA 2: TGGTGGCTACGACGGGATT
B26: GGGGGGA (DNA:RNA)
RNA: B2 RNA with A26G, C27G, A28G, C29G, A30G, G31A
DNA 1: CAATCTGAATTCCGGTCTCCC
DNA 2: TGGTGGCTACGACGGGATT
B27: CGGAUAG (DNA:RNA)
RNA: B2 RNA with G25C, A26G, C27G, C29U
DNA 1: CAATCTGAATTCCGGTCTCCC
DNA 2: TGGTGGCTACGACGGGATT
B28: GGAUAGU (DNA:RNA)
RNA: B2 RNA with A26G, C27A, A28U, C29A, A30G, G31U
DNA 1: CAATCTGAATTCCGGTCTCCC
DNA 2: TGGTGGCTACGACGGGATT
B29: CGGAUUG (DNA:RNA)
RNA: B2 RNA with G25C, A26G, C27G, C29U, A30U
DNA 1: CAATCTGAATTCCGGTCTCCC
DNA 2: TGGTGGCTACGACGGGATT
B30: GUCCGGA (DNA:RNA)
RNA: B2 RNA with A26U, A28C, C29G, A30G, G31A
DNA 1: CAATCTGAATTCCGGTCTCCC
DNA 2: TGGTGGCTACGACGGGATT
B31: GAAUUUG (DNA:RNA)
RNA: B2 RNA with C27A, A28U, C29U, A30U
DNA 1: CAATCTGAATTCCGGTCTCCC
DNA 2: TGGTGGCTACGACGGGATT
B32: GUCGGGA (DNA:RNA)
RNA: B2 RNA with A26U, A28G, C29G, A30G, G31A
DNA 1: CAATCTGAATTCCGGTCTCCC
DNA 2: TGGTGGCTACGACGGGATT
B33: GGGAUUG (DNA:RNA)
RNA: B2 RNA with A26G, C27G, C29U, A30U
DNA 1: CAATCTGAATTCCGGTCTCCC
DNA 2: TGGTGGCTACGACGGGATT
B34: GUCGGAU (DNA:RNA)
RNA: B2 RNA with A26U, A28G, C29G, G31U
DNA 1: CAATCTGAATTCCGGTCTCCC
DNA 2: TGGTGGCTACGACGGGATT
B35: GGAUUUG (DNA:RNA)
RNA: B2 RNA with A26G, C27A, A28U, C29U, A30U
DNA 1: CAATCTGAATTCCGGTCTCCC
DNA 2: TGGTGGCTACGACGGGATT

target: T1, RBFOX1 RRM; assay: EMSA; HiTS-Eq, 1 nM pool, 10 min; buffer printed only for the single-RNA assays: 10 mM Tris pH 7.5, 150 mM NaCl, 3.4 mM EDTA, 0.001% NP-40, 30 C; conditions: tags: His6 N-terminal (pET28a); label: 5' 32P
Procedure, shortened: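 Purified RbFox RRM, wild type or mutant, was incubated for 10 min in 50 µL with 1 nM of a 5′-radiolabelled RNA pool carrying 7 randomized nucleotides, whose flanks were annealed to DNA oligonucleotides, over a series of increasing protein concentrations. Unbound RNA was resolved on 8% native PAGE, cut out, reverse-transcribed, barcoded by PCR and sequenced on an Illumina HiSeq 2500. Relative association constants were derived from changes in read counts for each RNA species versus the control reaction and normalised to the cognate motif.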

Binder | binding signal
B1 | 0.00975 KA relative to UGCAUGU
B2 | 0.00906 KA relative to UGCAUGU
B3 | 0.00663 KA relative to UGCAUGU
B4 | 0.00894 KA relative to UGCAUGU
B5 | 0.0108 KA relative to UGCAUGU
B6 | 0.0158 KA relative to UGCAUGU
B7 | 0.0377 KA relative to UGCAUGU
B8 | 0.00911 KA relative to UGCAUGU
B9 | 0.0143 KA relative to UGCAUGU
B10 | 0.0408 KA relative to UGCAUGU
B11 | 0.02 KA relative to UGCAUGU
B12 | 0.0335 KA relative to UGCAUGU
B13 | 0.0198 KA relative to UGCAUGU
B14 | 0.0227 KA relative to UGCAUGU
B15 | 0.00866 KA relative to UGCAUGU
B16 | 0.00767 KA relative to UGCAUGU
B17 | 0.0128 KA relative to UGCAUGU
B18 | 0.0245 KA relative to UGCAUGU

Binder | binding signal
B19 | 0.0153 KA relative to UGCAUGU
B20 | 0.0172 KA relative to UGCAUGU
B21 | 0.0106 KA relative to UGCAUGU
B22 | 0.0113 KA relative to UGCAUGU
B23 | 0.00841 KA relative to UGCAUGU
B24 | 0.0337 KA relative to UGCAUGU
B25 | 0.00389 KA relative to UGCAUGU
B26 | 0.0226 KA relative to UGCAUGU
B27 | 0.0228 KA relative to UGCAUGU
B28 | 0.0169 KA relative to UGCAUGU
B29 | 0.0329 KA relative to UGCAUGU
B30 | 0.00347 KA relative to UGCAUGU
B31 | 0.0172 KA relative to UGCAUGU
B32 | 0.0117 KA relative to UGCAUGU
B33 | 0.0593 KA relative to UGCAUGU
B34 | 0.00831 KA relative to UGCAUGU
B35 | 0.034 KA relative to UGCAUGU
